Read-out in test [1]: Interleukin-8 (IL8), CXCL8 (gene 3576)
Briefly: BSK_CASM3C_IL8: BioMAP Diversity Plus: CASM3C Assay for Interleukin-8 (IL8) Biomarker Activity (AID 2283042).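 Note: IL-8 protein level quantified by ELISA.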 The following applies: primary human coronary artery smooth muscle cells; actives raise or lower the signal.

Read-out in test [2]: Human Leukocyte Antigen - DR isotype (HLADR), HLA-DRA (gene 3122)
Nature of the test: BSK_CASM3C_HLADR: BioMAP Diversity Plus: CASM3C Assay for Human Leukocyte Antigen - DR isotype (HLADR) Biomarker Activity (AID 2283043).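 Note: cell-surface HLA-DR protein level quantified by ELISA.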 As to conditions: primary human coronary artery smooth muscle cells; actives raise or lower the signal.

Read-out in test [3]: Macrophage colony-stimulating factor (MCSF), CSF1 (gene 1435)
Nature of the test: BSK_CASM3C_MCSF: BioMAP Diversity Plus: CASM3C Assay for Macrophage colony-stimulating factor (MCSF) Biomarker Activity (AID 2283044).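 Note: M-CSF protein amount quantified by ELISA after 24 h exposure.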 As to conditions: primary human coronary artery smooth muscle cells; actives raise or lower the signal.

Read-out in test [4]: Low-density lipoprotein receptor (LDLR), LDLR (gene 3949)
Nature of the test: BSK_CASM3C_LDLR: BioMAP Diversity Plus: CASM3C Assay for Low-density lipoprotein receptor (LDLR) Biomarker Activity (AID 2283045).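 Note: LDLR protein level on the cell surface quantified by ELISA.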 The following applies: primary human coronary artery smooth muscle cells; actives raise or lower the signal.

Read-out in test [5]: Monocyte Chemoattractant Protein-1 (MCP1), CCL2 (gene 6347)
Briefly: BSK_CASM3C_MCP1: BioMAP Diversity Plus: CASM3C Assay for Monocyte Chemoattractant Protein-1 (MCP1) Biomarker Activity (AID 2283046).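 Note: MCP-1 level quantified by ELISA 24 h after dosing.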 As to conditions: primary human coronary artery smooth muscle cells; actives raise or lower the signal.

A short description of test [6]: BSK_CASM3C_Proliferation: Cell Proliferation Assessment in the BioMAP Diversity Plus: CASM3C Assay (AID 2283047).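 Note: sulforhodamine B total protein stain as relative cell number at 560 nm; sub-confluent cells exposed 48 h before staining; fitted both ways against DMSO so gain or loss of cell number.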 The following applies: primary human coronary artery smooth muscle cells.
Read-out in test [7]: Monokine induced gamma interferon (MIG), CXCL9 (gene 4283)
Briefly: BSK_CASM3C_MIG: BioMAP Diversity Plus: CASM3C Assay for Monokine induced gamma interferon (MIG) Biomarker Activity (AID 2283048).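 Note: MIG protein level measured by ELISA.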 As to conditions: primary human coronary artery smooth muscle cells; actives raise or lower the signal.

Read-out in test [8]: serum amyloid A (SAA), SAA1 (gene 6288)
Briefly: BSK_CASM3C_SAA: BioMAP Diversity Plus: CASM3C Assay for serum amyloid A (SAA) Biomarker Activity (AID 2283049).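 Note: SAA protein level quantified by ELISA.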 The following applies: primary human coronary artery smooth muscle cells; actives raise or lower the signal.

Test [9] is described as follows: BSK_CASM3C_SRB: Viability Assessment in the BioMAP Diversity Plus: CASM3C Assay (AID 2283050).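 Note: total protein by SRB staining as cytotoxicity measure in parallel cultures; cells exposed to compound for 24 h.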 As to conditions: primary human coronary artery smooth muscle cells.
Read-out in test [10]: Tissue Factor, F3 (gene 2152)
Nature of the test: BSK_CASM3C_TissueFactor: BioMAP Diversity Plus: CASM3C Assay for Tissue Factor Biomarker Activity (AID 2283052).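 Note: cell surface tissue factor protein level read by ELISA.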 As to conditions: primary human coronary artery smooth muscle cells; actives raise or lower the signal.

Read-out in test [11]: Urokinase-type plasminogen activator receptor (uPAR), PLAUR (gene 5329)
Briefly: BSK_CASM3C_uPAR: BioMAP Diversity Plus: CASM3C Assay for Urokinase-type plasminogen activator receptor (uPAR) Biomarker Activity (AID 2283054).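 Note: cell-surface uPAR protein level quantified by ELISA.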 The following applies: primary human coronary artery smooth muscle cells; actives raise or lower the signal.

Read-out in test [12]: Vascular cell adhesion molecule 1 (VCAM1), VCAM1 (gene 7412)
Nature of the test: BSK_CASM3C_VCAM1: BioMAP Diversity Plus: CASM3C Assay for Vascular cell adhesion molecule 1 (VCAM1) Biomarker Activity (AID 2283055).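 Note: VCAM-1 protein level quantified by ELISA on the cells.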 The following applies: primary human coronary artery smooth muscle cells; actives raise or lower the signal.

Read-out in test [13]: Collagen III, COL3A1 (gene 1281)
Briefly: BSK_hDFCGF_CollagenIII: BioMAP Diversity Plus: hDFCGF Assay for Collagen III Biomarker Activity (AID 2283056). As to conditions: primary human foreskin fibroblasts; actives raise or lower the signal. In outline: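 ELISA readout of Collagen III in human dermal (foreskin) fibroblasts, taken 24 h post-treatment. Gain or loss relative to DMSO vehicle fitted in both directions.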

Test [14] is described as follows: BSK_hDFCGF_SRB: Viability Assessment in the BioMAP Diversity Plus: hDFCGF Assay (AID 2283061).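 Note: cells exposed to compound for 24 h before the read.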 As to conditions: primary human foreskin fibroblasts. In outline:
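Viability was read as total protein: after 10% TCA fixation, wells were stained with 0.1% sulforhodamine B and read at 560 nm. Primary human foreskin fibroblasts were dosed for 24 h, with bidirectional fitting versus DMSO.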

Read-out in test [15]: Thrombomodulin, THBD (gene 7056)
Briefly: BSK_CASM3C_Thrombomodulin: BioMAP Diversity Plus: CASM3C Assay for Thrombomodulin Biomarker Activity (AID 2283051).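 Note: thrombomodulin protein level measured by ELISA 24 h after dosing.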 The following applies: primary human coronary artery smooth muscle cells; actives raise or lower the signal.

Read-out in test [16]: Epidermal growth factor receptor (EGFR), EGFR (gene 1956)
Briefly: BSK_hDFCGF_EGFR: BioMAP Diversity Plus: hDFCGF Assay for Epidermal growth factor receptor (EGFR) Biomarker Activity (AID 2283057). As to conditions: primary human foreskin fibroblasts; actives raise or lower the signal. Summed up:
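Dosing human primary skin fibroblasts, then measuring surface EGFR by ELISA at 24 h, gives the endpoint; gains and losses relative to DMSO were fitted in both directions.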

Read-out in test [17]: Interleukin-8 (IL8), CXCL8 (gene 3576)
Nature of the test: BSK_hDFCGF_IL8: BioMAP Diversity Plus: hDFCGF Assay for Interleukin-8 (IL8) Biomarker Activity (AID 2283058). As to conditions: primary human foreskin fibroblasts; actives raise or lower the signal. Summed up: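 IL-8 levels read by ELISA at 24 hours after dosing human skin fibroblast cultures. Parallel SRB staining assessed overt cytotoxicity, and gain or loss of signal was fitted against DMSO control.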

Test [18] can be described thus: BSK_hDFCGF_Proliferation: Cell Proliferation Assessment in the BioMAP Diversity Plus: hDFCGF Assay (AID 2283059).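 Note: curves fitted for both rise and fall of signal versus DMSO baseline.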 As to conditions: primary human foreskin fibroblasts. In outline: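 Sub-confluent human foreskin fibroblast cultures receive test chemical […]. Relative cell number is quantified by sulforhodamine B staining (0.1%, after 10% TCA fixation) at 560 nm, with bidirectional fitting referenced to DMSO.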

Read-out in test [19]: Macrophage colony-stimulating factor (MCSF), CSF1 (gene 1435)
Briefly: BSK_hDFCGF_MCSF: BioMAP Diversity Plus: hDFCGF Assay for Macrophage colony-stimulating factor (MCSF) Biomarker Activity (AID 2283060). As to conditions: primary human foreskin fibroblasts; actives raise or lower the signal. In outline:
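M-CSF levels read by ELISA at 24 h post-dosing in human skin fibroblasts. Parallel cultures stained with SRB assessed cytotoxicity at the same time point; response fitted in both directions against the DMSO baseline.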

The structures appear in SMILES notation. The source made the active and inactive calls. Rule for the calls: active = hit-call score of the fitted dose curve at least 0.9, where 1 is the maximum; inactive = score below 0.9.

As usually defined, the AC50 is the midpoint of the concentration-response curve, whichever way the signal moves.

Turning to `O=c1c(-c2ccc(O)cc2)coc2cc(O)cc(O)c12`, the concentration at half-maximal activity (AC50) in [1] is 20 µM (active); in test [2], 27.6 µM (active); in test [5] it was 28.6 µM (active); in test [6] it was 11.7 µM (active); in test [8], 20 µM (active); in test [11] it was 29.6 µM (active). For the same compound, the half-maximal activity concentration (AC50) in test [12] is 25.7 µM (active); in [14], 14.3 µM (active). For the same compound, the outcome in test [3], in test [4], in test [7], in test [9], in test [10] and in test [13] was inactive.

As for `Cc1occc1C(=O)Nc1ccc(C(=O)N2CCC(F)(F)/C(=C\C(=O)N3CCC(N4CCCCC4)CC3)c3ccccc32)cc1`, the result in test [1], in test [2], in [3], in test [5], in [6] and in test [7] was inactive. Also, the outcome in test [8], in test [9], in test [15], in [10], in test [11] and in test [12] was inactive. Also, the result in test [13], in [16], in [17] and in test [14] was inactive. The concentration at half-maximal activity (AC50) in test [4] was 10.8 µM (active).

For `C[C@]12CC[C@@H]3c4ccc(O)cc4CC[C@H]3[C@@H]1CC[C@H]2O`, the outcome in test [1], in [2], in [3], in test [4], in test [5] and in [7] was inactive. Moreover, the outcome in test [8], in test [9], in [15], in test [10], in [11] and in test [16] was inactive. Further, the result in test [17], in test [18], in test [19] and in test [14] was inactive. Also, the half-maximal activity concentration (AC50) in test [6] is 13.2 µM (active); in test [12], 16 µM (active); in test [13] it was 12 µM (active).

`O=C(OCCCCCCOC(=O)c1ccccc1)c1ccccc1`: the result in test [1], in test [2], in test [3], in test [4], in test [5] and in [6] was inactive. For the same compound, the outcome in test [7], in [8], in [9], in test [10], in test [11] and in test [12] was inactive. Also, the result in test [16], in [18] and in test [14] was inactive. The AC50 in test [15] is 15.9 µM (active).

In the case of `CCCCCCCCCC(=O)O`, the outcome in test [1], in test [2], in [3], in [4], in test [5] and in [6] was inactive. Also, the result in test [7], in test [8], in [9], in [15], in test [10] and in [11] was inactive. Further, the result in test [12], in test [13], in [16] and in test [14] was inactive.

Turning to `O=C1CCC(C2CCCCC2)CC1`, the outcome in test [1], in test [2], in test [3], in test [4], in test [5] and in test [6] was inactive. Moreover, the outcome in test [7], in [8], in test [9], in [15], in [10] and in [11] was inactive. In addition, in test [12], the outcome was inactive. Besides, the half-maximal activity concentration (AC50) in test [13] was 20.7 µM (active); in test [16] it was 29.9 µM (active); in [14], 34.4 µM (active).

Consider `O=C(O)Cn1c(=O)n(Cc2ccc(Br)cc2F)c(=O)c2ccc(Cl)cc21`, for which the result in test [1], in test [2], in test [3], in test [4], in test [5] and in test [6] was inactive. Moreover, the outcome in test [7], in [8], in test [9], in test [15], in [10] and in [11] was inactive. The result in test [12], in test [13], in [16], in test [17] and in [14] was inactive.

In the case of `c1ccc2n[nH]nc2c1`, the outcome in test [1], in [2], in test [3], in test [4], in test [5] and in test [6] was inactive. For the same compound, the outcome in test [7], in test [8], in test [9], in [15], in test [10] and in test [11] was inactive. Further, the outcome in test [12], in test [13], in test [16], in test [17], in test [18] and in test [19] was inactive. The outcome in test [14] was inactive.

The record behind these values is PubChem BioAssay (EPA / NIEHS).
